# KCNQ2 enhance – KCNQ2 (rat) channel potentiation. 310,000 compounds, 0.54% hits. B-score at 10 µM. AID 2239. CHO-K1 KCNQ2, FluxOR thallium flux fluorescence; active compounds read high. O88943;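 active = fluorescence ratio B-score at least 3 SD of library B-scores, with initial fluorescence B-score within 3 of them, cut at about 5.3 in these data; same plate scores as AID 2156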;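 note: B-score of peak minus minimum over baseline fluorescence ratio after K+ and Tl+ stimulus; positive B-score means potentiation of KCNQ2 with more thallium influx and brighter signal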
# Target sequence (O88943 whole entry, looked up): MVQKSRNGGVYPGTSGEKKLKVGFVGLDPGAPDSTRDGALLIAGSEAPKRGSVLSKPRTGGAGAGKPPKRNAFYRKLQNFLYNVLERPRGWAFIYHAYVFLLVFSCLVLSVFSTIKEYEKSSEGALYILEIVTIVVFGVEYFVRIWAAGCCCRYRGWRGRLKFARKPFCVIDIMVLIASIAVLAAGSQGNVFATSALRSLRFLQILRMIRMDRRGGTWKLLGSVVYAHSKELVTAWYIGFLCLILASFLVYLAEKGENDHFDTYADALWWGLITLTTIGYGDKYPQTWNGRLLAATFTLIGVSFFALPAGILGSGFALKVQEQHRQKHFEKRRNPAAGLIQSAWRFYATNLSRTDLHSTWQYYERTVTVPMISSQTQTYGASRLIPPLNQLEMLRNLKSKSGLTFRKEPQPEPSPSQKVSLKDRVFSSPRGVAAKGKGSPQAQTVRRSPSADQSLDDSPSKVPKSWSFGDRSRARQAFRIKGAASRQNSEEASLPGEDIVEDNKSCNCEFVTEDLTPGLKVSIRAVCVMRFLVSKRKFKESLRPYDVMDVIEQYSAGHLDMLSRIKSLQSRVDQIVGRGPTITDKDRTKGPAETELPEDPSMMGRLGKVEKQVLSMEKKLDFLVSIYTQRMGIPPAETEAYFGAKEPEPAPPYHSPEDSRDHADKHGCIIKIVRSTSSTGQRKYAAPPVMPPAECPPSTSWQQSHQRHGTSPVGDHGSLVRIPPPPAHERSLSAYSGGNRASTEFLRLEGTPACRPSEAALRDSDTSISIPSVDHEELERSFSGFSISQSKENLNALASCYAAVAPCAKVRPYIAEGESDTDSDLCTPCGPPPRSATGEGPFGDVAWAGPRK
# KCNQ2 block – KCNQ2 (rat) channel inhibition; B-score at 10 µM; CHO-K1 KCNQ2, FluxOR thallium flux, 20 min; active compounds read low; AID 2156; O88943; 310,000 compounds, 1.1% hits;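 active = fluorescence ratio B-score at most minus 3 library SDs, with starting brightness B-score within 2 library SDs, cut at about -5.5 in these data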
# A number is an active result; n = inactive; x = not tested or not shown. Shown are actives, neighbours in structure and some others; about 1.6% of the full set was active somewhere.
SMILES,KCNQ2 enhance,KCNQ2 block
O=C(NN=C1CCCCCCCCCCC1)c1ccccc1F,n,n
Cc1cc(OCC(=O)N2CCN(c3ccccn3)CC2)cc(C)c1Br,n,-5.98
COc1cc2c(cc1OC)CN(CC(=O)Nc1cccc(C)c1)CC2,x,n
COc1ccc(NC2=Nc3cccc4cccc2c34)cc1OC,x,n
COc1ccc(N2C(=O)CSC23C(=O)N2c4c(cccc43)C(C)=CC2(C)C)cc1 (stereo not drawn),n,-6.18
Cc1ccc(C2=NN(CC(=O)NCCC(C)C)C(=O)CC2)cc1,x,n
C/C(=C\C(=O)c1ccccc1)NNc1nc2ccccc2s1,n,-5.71
CC[C@@H](C(=O)[C@@H](C)[C@@H](O)[C@H](C)CCc1ccc(C)c(O)c1C(=O)O)[C@H]1O[C@](CC)([C@H]2CC[C@](O)(CC)[C@H](C)O2)C[C@@H]1C,27,n
O=c1[nH]c2cc3c(cc2cc1C(c1nnnn1C1CCCC1)N1CCSCC1)OCCO3 (stereo not drawn),n,n
OC(CCN1CCOCC1)(c1ccc(Cl)cc1)C1CCCCC1 (stereo not drawn),n,-5.8
O=C1c2cccc3cccc(c23)C(=O)N1CCN1CCN(CC(O)COCc2ccc(Cl)cc2)CC1 (stereo not drawn),n,-5.73
Cc1cc(Nc2ccccc2C(=O)O)n(-c2ccc([N+](=O)[O-])cc2)n1,n,n
COc1ccc(C(=O)NC2CCc3ccccc32)cc1OC1CCN(C(C)=O)CC1 (stereo not drawn),n,n
COc1ccc(CCN(C)C2CCCN(C(=O)CCC(F)(F)F)C2)cc1OC (stereo not drawn),n,n
O=C(NCC(c1ccco1)N1CCc2ccccc2C1)c1ccc(F)cc1 (stereo not drawn),n,-5.7
CCCc1nc(SCC(=O)N2CCC(Cc3ccccc3)CC2)c2c(=O)n(C)c(=O)n(C)c2n1,22.9,n
COc1ccccc1N1CCN(C(=O)CSc2nc(-c3ccccc3)cc(=O)[nH]2)CC1,x,n
Cc1ccc2c(c1)c1c3n2CCCNC3CCC1 (stereo not drawn),x,n
CCSc1ccccc1C(=O)Nc1ccc(S(=O)(=O)NC(C)=O)cc1,n,n
Cc1ccc(C(C)C)c(OCC(=O)Nc2ccccc2N2CCN(C)CC2)c1,x,n
CCOC(=O)C1CCC2(CC1)C(C#N)=C(N)Oc1n[nH]c(C)c12 (stereo not drawn),x,n
CCCc1c(C)nc(N2CCN(c3ccccc3OC)CC2)[nH]c1=O,x,n
COc1ccc(NC(=O)COC(=O)CC23CC4CC(CC(C4)C2)C3)c([N+](=O)[O-])c1,n,-6.1
CCCOc1ccc(-c2nc(N3CCN(CC)CC3)c3ccccc3n2)cc1,x,n
CCN(CC)CCNc1ncnc2c1sc1nc(N3CCCC3)c3c(c12)CC(C)(C)OC3,5.8,n
SMILES,KCNQ2 enhance,KCNQ2 block
Cc1ccc(S(=O)(=O)N2CCN=C2SCc2ccc(Cl)c(Cl)c2)cc1,x,n
CCOC(=O)c1cc(CC)sc1NC(=O)COC,x,n
Cc1cccc(OCc2nnc(SCC(=O)N(C(C)C)C(C)C)n2Cc2ccco2)c1C,n,-7.68
N=C1S/C(=C\c2ccco2)C(=O)N1c1ccc2c(c1)OCO2,x,n
O=C(CSc1nnc2ccc(-c3ccccn3)nn12)Nc1ccccc1F,x,n
CC1CN(C(=O)N2c3ccccc3Sc3ccccc32)CC(C)O1 (stereo not drawn),n,-6.23
CC(C)CO/C(=N/S(=O)(=O)c1ccccc1)c1ccccc1,n,n
C[C@H]1[C@H](C)CC[C@]2(C(=O)O)CC[C@]3(C)C(=CC[C@@H]4[C@@]5(C)C[C@@H](O)[C@H](O)C(C)(C)[C@@H]5CC[C@]43C)[C@H]12,n,n
CC(C)CN1CCN(Cc2ccc3ncccc3c2)CC1CCO (stereo not drawn),x,n
O=C(CN(Cc1ccccc1)S(=O)(=O)c1ccc(Br)cc1)NCc1ccco1,n,-6.6
Cn1c2ccccc2c2cc(/C=N/NC(=O)c3cc(O)cc(O)c3)ccc21,x,n
O=C(Cn1ncn2c(cc3sccc32)c1=O)NC1CCCC1,n,n
CCOc1ccccc1OC(=O)c1cc2ccccc2oc1=O,n,n
C#C[C@]1(O)CCC2C3CCC4=CC(=O)CC[C@@H]4C3CC[C@@]21C (stereo partly drawn),x,n
C[C@H]1CC[C@H]2C(=O)N3[C@H](c4ccccc4Br)[C@@H](C)CC[C@H]3C(=O)N2[C@@H]1c1ccccc1Br,x,n
CC(C)c1cccc(OCCN2CCCC2)c1,x,n
Cc1cccc(C(C)C)c1NC(=O)C(C)OC(=O)Cc1n[nH]c(=O)c2ccccc12 (stereo not drawn),n,-6.7
CSc1nc(C(=O)N2CCCC(Nc3ccc(C)c(C)c3)C2)cs1 (stereo not drawn),x,n
OC(c1ccccc1)(C1CCCCC1)C(CN1CCOCC1)c1ccccc1 (stereo not drawn),n,-5.7
CCCCCCOc1ccc(NC(=O)CC2C(=O)N(CC)C(=S)N2Cc2ccco2)cc1 (stereo not drawn),x,n
O=C(CNS(=O)(=O)c1ccc(Br)s1)NCc1ccc(F)cc1,n,-5.88
CC1Cc2ccccc2N1C(=S)NC(=O)c1ccco1 (stereo not drawn),n,n
COc1ccc(C(C(=O)NC2CCCC2)N(C(=O)c2snc(-c3ccc(F)cc3)c2N)c2ccc(F)cc2)cc1 (stereo not drawn),x,n
COc1ccc(N2CC(C(=O)N3CCc4ccccc43)CC2=O)cc1 (stereo not drawn),x,n
COc1ccc(CC(=S)NCCc2ccccc2)cc1,n,-6.02
SMILES,KCNQ2 enhance,KCNQ2 block
C=CCn1c(=O)c2c(nc3n2CCCN3CCc2ccc(OC)c(OC)c2)n(C)c1=O,x,n
Oc1ccccc1-c1nc(NCCN2CCOCC2)c2ccccc2n1,n,-8.2
Cc1cc(C)nc(N2CCCC(C(=O)NC(C)C)C2)n1 (stereo not drawn),x,n
C=CCN(c1cccc(C(F)(F)F)c1)S(=O)(=O)c1cccc(C(=O)OCC(=O)Nc2ccccc2)c1,7.53,n
CCOc1ccccc1NC(=O)c1ccccc1-c1ccccc1,n,-5.58
O=C(CSc1nnc(-c2ccc(O)cc2)o1)Nc1ccccc1Br,n,n
Brc1cnc2nc[nH]c2c1,n,n
Cc1ccc(-c2cc(C(F)F)n3ncc(C(=O)N4CCN(c5cccc(C)c5C)CC4)c3n2)cc1,n,-6.4
CCOC(=O)Cc1csc(NC(=O)CN2CCCCC2)n1,n,n
CN(C)c1nnnn1Cc1ccccc1,x,n
Fc1cccc(-n2cc(-c3ccccc3)c3c(=S)nc[nH]c32)c1,n,n
COc1cccc(NC(=O)CN(C)C(=O)c2cc(-c3ccco3)nc3ccccc23)c1,x,n
O[C@@H](c1cc(C(F)(F)F)nc2c(C(F)(F)F)cccc12)[C@H]1CCCCN1,n,n
CCc1ccc(-c2cc(C)no2)cc1S(=O)(=O)N1CCC(C)CC1,x,n
CC(C)(C)N(NC(=O)OCc1ccccc1)C(=O)c1ccccc1Cl,7.66,n
Cc1nn2c(N)c(-c3ccccc3)cnc2c1-c1ccc(Cl)cc1,x,n
COc1ccc(-c2cc(C(=O)NCC3CCCO3)c3cc(C)ccc3n2)cc1 (stereo not drawn),n,-5.6
O=C1C(=O)N(c2ccc(O)cc2)C(c2ccccc2[N+](=O)[O-])/C1=C(\O)c1ccccc1 (stereo not drawn),n,n
COc1ccccc1CCNC(=O)C(=O)Nc1cc2c3c(c1)CC(=O)N3CCC2,x,n
CCC(Oc1ccccc1)C(=O)Nc1ccccc1N1CCCCC1 (stereo not drawn),x,n
COc1cc(Cl)ccc1OCc1cc(C(=O)NCCCN2CCCC2=O)no1,n,n
O=C1CS(=O)(=O)c2ccccc2N1,x,n

# Compound activity: PubChem, Johns Hopkins Ion Channel Center
